According to PubChem BioAssay (EPA / NIEHS):
The source made the active and inactive calls. How the source made its calls: active means hit-call score of the fitted dose curve at least 0.9, where 1 is the maximum; inactive means score below 0.9.

Tests used:
[1] = ATG_CRE_CIS: Attagene CIS-FACTORIAL HepG2 Assay for human cAMP Responsive Element (CRE) binding protein 3 (AID 2282926); details: HepG2 CRE cis-reporter, Attagene multiplexed mRNA; actives raise or lower the signal
Method in brief: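 We dosed HepG2 cells bearing multiple cis-promoter reporter units for 24 h and measured reporter mRNA by RT-PCR with capillary electrophoresis detection. Bidirectional concentration-response fitting used DMSO as negative control.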

[2] = target: CCAAT/enhancer-binding protein beta (Homo sapiens) (UniProt P17676); test: ATG_C_EBP_CIS: Attagene CIS-FACTORIAL HepG2 Assay for human CCAAT/Enhancer Binding Protein (C/EBP) beta (AID 2282927); details: HepG2 Attagene cis-factorial transcription factor reporter; actives raise or lower the signal
Method in brief: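 HepG2, transient MRTU transfection, 24 h treatment. RT-PCR plus CE fluorescence; DMSO negative control, bidirectional fit.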

[3] = ATG_CMV_CIS: Attagene CIS-FACTORIAL HepG2 Assay for human CMV (Internal Marker) (AID 2282928); details: HepG2 CMV promoter reporter, transcription factor profiling; actives raise or lower the signal;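 further: endpoint acts as a background internal control marker rather than a target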
Method in brief: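 Endogenous transcription factor activity read in HepG2 via transfected cis-promoter reporter units. After 24 h dosing, reporter mRNA measured by RT-PCR/capillary electrophoresis; gain or loss of signal fit relative to DMSO.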

[4] = ATG_DR4_LXR_CIS: Attagene CIS-FACTORIAL HepG2 Assay for human Liver X Receptor (LXR), DR4 submotif (AID 2282929); details: HepG2 Attagene DR4 cis-reporter, mRNA transcription; actives raise or lower the signal
Method in brief: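 DR4 cis-reporter in HepG2, 24 h exposure. Detection: RT-PCR, 6-FAM labelling, CE fragment analysis. Endpoint fitted bidirectionally, DMSO = baseline.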

[5] = target: Aryl hydrocarbon receptor (Homo sapiens) (UniProt P35869); test: ATG_Ahr_CIS: Attagene CIS-FACTORIAL HepG2 Assay for human Aryl Hydrocarbon Receptor (Ahr) (AID 2282930); details: HepG2 AhR cis-factorial reporter transcription; actives raise or lower the signal
Method in brief: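 Endogenous factor activity is tracked through cis-promoter reporter units transfected into HepG2 cells. Transcript levels at 24 h are read by fluorescent RT-PCR and capillary electrophoresis, with activity in either direction scored relative to DMSO.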

[6] = ATG_AP_1_CIS: Attagene CIS-FACTORIAL HepG2 Assay for human Activator Protein 1 (AP-1) (AID 2282931); details: HepG2 Attagene cis-factorial AP-1 reporter mRNA; actives raise or lower the signal
Method in brief: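 Cis-regulated reporter units transiently expressed in HepG2 report endogenous transcription-factor activity. Signal: reporter mRNA at 24 h, via RT-PCR and fluorescent capillary electrophoresis. Endpoint derived by bidirectional fitting, DMSO as negative control.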

[7] = ATG_AP_2_CIS: Attagene CIS-FACTORIAL HepG2 Assay for human Activator Protein 2 (AP-2) (AID 2282932); details: HepG2 AP-2 cis-reporter, Attagene transcription factor profiling; actives raise or lower the signal
Method in brief: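 Multiplexed mRNA reporter assay in HepG2: cis-regulated units report endogenous factor activity after 24 h treatment. Fluorescence from capillary electrophoresis of RT-PCR products gives the signal, with DMSO as baseline.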

[8] = ATG_BRE_CIS: Attagene CIS-FACTORIAL HepG2 Assay for human Bone Morphogenetic Protein (BMP) Response Element (BRE) (AID 2282933); details: HepG2 BMP response element reporter, Attagene transcription factor profiling; actives raise or lower the signal
Method in brief: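 Endogenous transcription factor activity read in transiently transfected HepG2 cells after 24 h chemical exposure. Bidirectional curve fitting against DMSO; readout is reporter transcript level by RT-PCR with capillary electrophoresis of labelled products.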

[9] = target: Retinoic acid receptor alpha (Homo sapiens) (UniProt P10276); test: ATG_DR5_RAR_CIS: Attagene CIS-FACTORIAL HepG2 Assay for human Retinoic Acid Receptor Alpha (RARE), DR5 submotif (AID 2282934); details: HepG2 Attagene cis-factorial RARE DR5 reporter, mRNA; actives raise or lower the signal;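 on AC50: reporter responds to endogenous RAR alpha beta and gamma in HepG2 not RARA alone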
Method in brief: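 After 24 h of chemical exposure, transiently transfected HepG2 cells were lysed for total RNA; the DR5-regulated reporter transcript was quantified via RT-PCR and capillary electrophoresis, with activity fitted bidirectionally against DMSO.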

[10] = ATG_E_Box_CIS: Attagene CIS-FACTORIAL HepG2 Assay for human Enhancer Box (E-box) (AID 2282936); details: HepG2 E-box cis-reporter transcription, actives raise or lower the signal
Method in brief: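 First, HepG2 cells receive multiple cis-regulated reporter constructs by transient transfection. Next, chemicals are applied for 24 h. Finally, reporter mRNA is quantified via RT-PCR and capillary electrophoresis, with DMSO as baseline.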

[11] = ATG_M_61_CIS: Attagene CIS-FACTORIAL HepG2 Assay for M61 Transcription Factor (Internal Marker) (AID 2282937); details: HepG2 Attagene CIS-FACTORIAL M61 internal marker reporter; actives raise or lower the signal
Method in brief: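 Background-control endpoint: HepG2 cells with cis-regulated reporter constructs, 24 h exposure, reporter mRNA detected via fluorescent primer extension and capillary electrophoresis; values from bidirectional fitting with DMSO baseline.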

[12] = ATG_EGR_CIS: Attagene CIS-FACTORIAL HepG2 Assay for human Early Growth Response 1 (EGR1) (AID 2282938); details: HepG2 Attagene CIS-FACTORIAL EGR reporter mRNA; actives raise or lower the signal
Method in brief: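 Endpoint derived by bidirectional fitting versus DMSO vehicle. Method: cis-promoter reporter units transfected into HepG2, 24 h dosing, RNA isolation, RT-PCR with 6-FAM primer extension and HpaI digestion, then capillary electrophoresis fluorescence detection.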

[13] = ATG_M_19_CIS: Attagene CIS-FACTORIAL HepG2 Assay for M19 Transcription Factor (Internal Marker) (AID 2282939); details: HepG2 Attagene CIS-FACTORIAL M19 internal marker reporter; actives raise or lower the signal
Method in brief: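 Internal marker readout, fitted in both directions against DMSO, from HepG2 cells carrying transfected cis-element reporter constructs; RT-PCR and capillary electrophoresis of reporter mRNA after 24 h exposure.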

[14] = target: Transcription factor E2F1 (Homo sapiens) (UniProt Q01094); test: ATG_E2F_CIS: Attagene CIS-FACTORIAL HepG2 Assay for human E2F Transcription Factor 1 (AID 2282935); details: HepG2 Attagene cis-reporter, E2F reporter RNA transcripts; actives raise or lower the signal
Method in brief: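 Measures reporter transcript levels via RT-PCR with capillary electrophoresis detection in HepG2 cells harboring cis-regulated reporter units; 24 h post-dose; bidirectional curve fitting with DMSO as baseline.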

Measured: AC50

Chain of Aryl hydrocarbon receptor (Homo sapiens) (P35869 whole entry, looked up): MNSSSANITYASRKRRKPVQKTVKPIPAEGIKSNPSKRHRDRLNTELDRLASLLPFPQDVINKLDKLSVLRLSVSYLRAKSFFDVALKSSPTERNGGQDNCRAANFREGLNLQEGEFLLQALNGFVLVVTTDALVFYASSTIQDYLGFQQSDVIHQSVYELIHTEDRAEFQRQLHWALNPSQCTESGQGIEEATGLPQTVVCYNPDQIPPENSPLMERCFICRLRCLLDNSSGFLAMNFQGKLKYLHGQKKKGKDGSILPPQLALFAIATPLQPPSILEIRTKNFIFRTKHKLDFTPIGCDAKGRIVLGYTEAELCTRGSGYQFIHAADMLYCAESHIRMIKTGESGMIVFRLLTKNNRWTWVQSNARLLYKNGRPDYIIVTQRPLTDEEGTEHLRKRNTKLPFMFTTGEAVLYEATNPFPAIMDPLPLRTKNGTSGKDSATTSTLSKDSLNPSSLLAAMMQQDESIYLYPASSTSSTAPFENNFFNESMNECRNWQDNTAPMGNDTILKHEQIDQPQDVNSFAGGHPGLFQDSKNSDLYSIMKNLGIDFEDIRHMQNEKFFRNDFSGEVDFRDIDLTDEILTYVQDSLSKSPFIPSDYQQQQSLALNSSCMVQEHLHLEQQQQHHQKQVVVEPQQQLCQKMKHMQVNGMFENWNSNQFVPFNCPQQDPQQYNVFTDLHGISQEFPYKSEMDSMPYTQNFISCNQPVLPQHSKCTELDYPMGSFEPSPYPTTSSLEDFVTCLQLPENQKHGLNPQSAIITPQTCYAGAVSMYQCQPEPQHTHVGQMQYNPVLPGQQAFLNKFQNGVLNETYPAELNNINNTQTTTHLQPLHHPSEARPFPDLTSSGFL
Chain of Transcription factor E2F1 (Homo sapiens) (Q01094 whole entry, looked up): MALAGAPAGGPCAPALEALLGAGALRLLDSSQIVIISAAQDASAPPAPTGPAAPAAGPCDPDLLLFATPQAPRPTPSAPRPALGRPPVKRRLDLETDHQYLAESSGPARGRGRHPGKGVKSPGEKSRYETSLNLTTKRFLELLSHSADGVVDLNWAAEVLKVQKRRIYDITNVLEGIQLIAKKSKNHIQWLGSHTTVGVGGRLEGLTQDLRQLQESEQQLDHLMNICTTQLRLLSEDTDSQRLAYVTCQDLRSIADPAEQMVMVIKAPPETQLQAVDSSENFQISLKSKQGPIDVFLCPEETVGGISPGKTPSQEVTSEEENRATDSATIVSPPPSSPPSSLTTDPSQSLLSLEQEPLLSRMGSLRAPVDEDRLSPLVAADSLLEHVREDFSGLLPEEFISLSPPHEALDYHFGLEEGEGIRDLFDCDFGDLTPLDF
Chain of Retinoic acid receptor alpha (Homo sapiens) (P10276 whole entry, looked up): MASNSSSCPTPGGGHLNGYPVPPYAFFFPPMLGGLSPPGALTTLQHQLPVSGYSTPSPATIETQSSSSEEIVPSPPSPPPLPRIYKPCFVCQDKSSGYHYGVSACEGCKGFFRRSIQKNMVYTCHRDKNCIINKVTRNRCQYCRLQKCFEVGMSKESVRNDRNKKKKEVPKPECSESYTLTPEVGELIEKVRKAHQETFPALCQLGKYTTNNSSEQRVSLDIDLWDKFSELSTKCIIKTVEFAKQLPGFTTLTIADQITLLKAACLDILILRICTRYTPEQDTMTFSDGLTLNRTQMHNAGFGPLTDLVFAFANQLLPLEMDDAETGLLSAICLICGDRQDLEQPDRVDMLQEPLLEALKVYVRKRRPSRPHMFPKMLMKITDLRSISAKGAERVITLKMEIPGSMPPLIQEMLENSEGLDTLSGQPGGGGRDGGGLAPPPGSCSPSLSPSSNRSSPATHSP
Chain of CCAAT/enhancer-binding protein beta (Homo sapiens) (P17676 whole entry, looked up): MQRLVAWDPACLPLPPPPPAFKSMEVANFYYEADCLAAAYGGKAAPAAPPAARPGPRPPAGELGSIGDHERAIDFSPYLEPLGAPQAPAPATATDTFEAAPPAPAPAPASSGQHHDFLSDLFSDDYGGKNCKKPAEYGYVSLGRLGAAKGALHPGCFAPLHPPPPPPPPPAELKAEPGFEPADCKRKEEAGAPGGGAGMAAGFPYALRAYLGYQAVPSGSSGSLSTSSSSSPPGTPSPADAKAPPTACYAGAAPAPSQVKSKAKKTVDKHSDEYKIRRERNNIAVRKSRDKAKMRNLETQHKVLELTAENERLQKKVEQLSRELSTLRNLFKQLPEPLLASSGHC

O=C1c2ccccc2C(=O)C1C(=O)C(c1ccccc1)c1ccc(Cl)cc1 (stereo not given)
active: [1] 27.5 µM | [3] 13.7 µM | [5] 8.72 µM | [6] 5.27 µM | [8] 5.02 µM | [9] 8.58 µM | [11] 88.4 µM | [12] 13.1 µM | [13] 33.4 µM
inactive: [2] | [4] | [7] | [10]

CCCCCCCCCCCCN(C)C
active: [3] 33.4 µM | [4] 50.9 µM | [7] 33.4 µM | [9] 57.4 µM | [10] 7.96 µM | [12] 53.9 µM
not listed: [8]
inactive: all other assays above

O=c1nc(O)n(Cl)c(=O)n1Cl
not listed: [9] | [10]
inactive: all other assays above

Cl[C@H]1OCCO[C@@H]1Cl
not listed: [8]
inactive: all other assays above

CC1(C)[C@H](C(=O)O[C@H](C#N)c2cccc(Oc3ccccc3)c2)[C@@H]1/C=C(\Cl)C(F)(F)F
not listed: [9] | [10] | [14]
inactive: all other assays above

COc1ccc(N)cc1
not listed: [9]
inactive: all other assays above

CCOCn1c(-c2ccc(Cl)cc2)c(C#N)c(Br)c1C(F)(F)F
inactive: [2] | [3] | [6] | [11]
active: [1] 1.2 µM | [4] 8.63 µM | [5] 170 µM | [7] 3.76 µM | [8] 1.1 µM | [9] 0.518 µM

N#Cc1ccccc1Cl
not listed: [10] | [14]
inactive: all other assays above

O=S(=O)(C(Cl)(Cl)Cl)C(Cl)(Cl)Cl
active: [1] 15.2 µM | [6] 2.78 µM | [14] 6.13 µM
not listed: [8] | [10] | [12]
inactive: all other assays above

Cc1cc(Cl)ccc1O
not listed: [10] | [12]
inactive: all other assays above

C[N+](C)(C)Cc1ccccc1
not listed: [9] | [13]
inactive: all other assays above

O=[N+]([O-])c1cc([As](=O)(O)O)ccc1O
not listed: [10] | [12]
inactive: all other assays above

CCOC(=O)CCN(SN(C)C(=O)Oc1cccc2c1OC(C)(C)C2)C(C)C
active: [4] 100 µM | [6] 151 µM | [8] 163 µM
not listed: [14]
inactive: all other assays above

Cc1cc(Cl)ccc1OCCCC(=O)O
not listed: [13] | [14]
inactive: all other assays above

CN(N=O)C(N)=O
not listed: [14]
inactive: all other assays above

C1CN2CCN1CC2
not listed: [8]
inactive: all other assays above

O=CCCl
inactive: [7] | [8] | [9] | [11] | [13]
active: [1] 24.7 µM | [2] 25 µM | [3] 60.9 µM | [4] 68.5 µM | [5] 84.7 µM | [6] 165 µM | [10] 183 µM | [12] 38.4 µM

O=C(NC(=O)c1c(F)cccc1F)Nc1cc(Cl)c(OC(F)(F)C(F)C(F)(F)F)cc1Cl (stereo not given)
active: [5] 27.7 µM | [6] 100 µM
not listed: [10] | [12]
inactive: all other assays above

C=CCOC(F)(C(F)(F)F)C(F)(F)F
not listed: [8] | [10]
inactive: all other assays above

CC1CC(=O)O1 (stereo not given)
not listed: [8]
inactive: all other assays above
